The results in this text go back to PubChem BioAssay.

The source made the active and inactive calls.

For assay [1], the system named is Plasmodium falciparum Sir2 (PF13_0152, Sir2A). Nature of the assay: Plasmodium falciparum Sir2A binding compounds – biochemical, small-molecule microarray, 635 nm fluorescence, primary screen (AID 1098).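 Further: score merges spot fluorescence intensity with its signal-to-noise ratio.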 The note with it: fluorescence 635 nm, higher = more signal.
Assay [2] is described as follows: probe aDKK1 binding to arrayed compounds – biochemical, biotinylated probe, 635/667 nm fluorescence, primary screen (AID 1099).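 Further: score merges 667nm spot fluorescence with signal to noise across triplicate slides; reference of the scale not given here.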 The note with it: small-molecule microarray, higher = more signal.
Assay [3] can be described thus: probe aCHRDL2 binding to arrayed compounds – biochemical, biotinylated probe, 635/667 nm fluorescence, primary screen (AID 1100). The note with it: small-molecule microarray, higher = more signal.
The nature of assay [4]: change in splice reporter luminescence, either direction, cell-based, HEK293, spliceosome inhibition project, primary screen (AID 1101).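 Further: HEK293 cells carrying a splicing-competent luciferase reporter gene; test concentration not given here.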 The note with it: HEK293 splicing luciferase reporter, 24 h, higher = more signal, called active from +8 up or from −8 down.
In assay [5] the target is Fibroblast growth factor 10 (Homo sapiens) (UniProt O15520). The experiment in a line: compounds binding fibroblast growth factor 10 – biochemical, small-molecule microarray, 635 nm fluorescence, primary screen (AID 1102). The note with it: FGF10 binding, fluorescence 635 nm, higher = more signal.
Chain of Fibroblast growth factor 10 (Homo sapiens) (O15520 whole entry, looked up): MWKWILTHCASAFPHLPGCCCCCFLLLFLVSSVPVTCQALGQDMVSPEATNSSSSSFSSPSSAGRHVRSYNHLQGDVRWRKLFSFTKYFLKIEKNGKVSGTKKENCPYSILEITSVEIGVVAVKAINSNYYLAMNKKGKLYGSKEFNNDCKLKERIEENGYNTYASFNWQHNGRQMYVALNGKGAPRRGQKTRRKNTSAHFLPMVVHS
Assay [6] has as its system glycogen synthase kinase-3 (GSK3A per assay name; protocol says GSK3B). Nature of the assay: compounds binding glycogen synthase kinase-3 – biochemical, small-molecule microarray, 635 nm fluorescence, GSK3A, primary screen (AID 1103). Further: the record names both GSK3A and GSK3B. The note with it: fluorescence 635 nm, higher = more signal.
Assay [7] deals with Epidermal growth factor receptor (Homo sapiens) (UniProt P00533). The experiment in a line: compounds binding epidermal growth factor receptor – biochemical, small-molecule microarray, 635 nm fluorescence, primary screen (AID 1104).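 Further: score merges 667 nm emission intensity with spot signal to noise over triplicate slides.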 The note with it: EGFR binding, higher = more signal.
Chain of Epidermal growth factor receptor (Homo sapiens) (P00533 whole entry, looked up): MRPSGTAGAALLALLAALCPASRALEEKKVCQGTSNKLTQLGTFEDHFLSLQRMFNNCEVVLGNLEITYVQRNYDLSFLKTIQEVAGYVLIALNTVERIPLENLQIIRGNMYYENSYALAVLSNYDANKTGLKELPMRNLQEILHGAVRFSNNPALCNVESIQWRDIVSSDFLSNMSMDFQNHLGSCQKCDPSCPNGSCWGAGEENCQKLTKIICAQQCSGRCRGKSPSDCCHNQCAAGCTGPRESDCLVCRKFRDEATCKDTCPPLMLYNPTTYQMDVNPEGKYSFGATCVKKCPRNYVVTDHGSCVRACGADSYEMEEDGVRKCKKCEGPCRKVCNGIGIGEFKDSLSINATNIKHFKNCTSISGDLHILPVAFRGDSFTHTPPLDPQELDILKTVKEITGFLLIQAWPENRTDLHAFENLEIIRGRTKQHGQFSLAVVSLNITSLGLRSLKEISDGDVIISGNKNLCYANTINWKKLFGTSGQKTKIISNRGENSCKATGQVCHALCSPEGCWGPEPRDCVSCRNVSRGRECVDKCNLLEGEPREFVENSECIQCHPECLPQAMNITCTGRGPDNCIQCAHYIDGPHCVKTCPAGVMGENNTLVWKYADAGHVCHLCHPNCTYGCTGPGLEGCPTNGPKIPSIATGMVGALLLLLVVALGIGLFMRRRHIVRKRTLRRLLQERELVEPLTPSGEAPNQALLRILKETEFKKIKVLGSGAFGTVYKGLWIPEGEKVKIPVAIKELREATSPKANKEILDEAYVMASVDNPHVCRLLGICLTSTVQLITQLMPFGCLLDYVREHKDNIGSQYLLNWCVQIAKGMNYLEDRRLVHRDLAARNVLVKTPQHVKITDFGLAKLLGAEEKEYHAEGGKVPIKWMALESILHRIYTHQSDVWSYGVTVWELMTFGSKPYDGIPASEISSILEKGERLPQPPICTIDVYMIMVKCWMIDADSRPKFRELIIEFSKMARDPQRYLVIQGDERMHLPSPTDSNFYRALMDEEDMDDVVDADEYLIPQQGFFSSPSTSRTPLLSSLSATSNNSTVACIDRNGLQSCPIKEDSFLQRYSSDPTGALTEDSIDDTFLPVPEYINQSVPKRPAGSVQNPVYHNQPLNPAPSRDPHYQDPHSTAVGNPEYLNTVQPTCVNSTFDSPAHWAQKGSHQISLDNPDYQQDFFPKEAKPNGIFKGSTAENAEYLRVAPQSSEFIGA
Assay [8] concerns the target Follistatin-related protein 3 (Homo sapiens) (UniProt O95633). The experiment in a line: compounds binding follistatin-related protein 3 – biochemical, small-molecule microarray, 635 nm fluorescence, primary screen (AID 1105).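 Further: score merges emission near 667 nm and signal to noise per printed spot across three slides.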 The note with it: FSTL3 binding, higher = more signal.
In assay [9] the target is Dickkopf-related protein 1 (Homo sapiens) (UniProt O94907). Nature of the assay: small molecules binding DKK1 protein – biochemical, small-molecule microarray, 635 nm fluorescence scan, primary screen (AID 1106).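 Further: score merges emission near 667 nm with signal to noise over three replicate slides.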 The note with it: higher = more signal.
Chain of Dickkopf-related protein 1 (Homo sapiens) (O94907 whole entry, looked up): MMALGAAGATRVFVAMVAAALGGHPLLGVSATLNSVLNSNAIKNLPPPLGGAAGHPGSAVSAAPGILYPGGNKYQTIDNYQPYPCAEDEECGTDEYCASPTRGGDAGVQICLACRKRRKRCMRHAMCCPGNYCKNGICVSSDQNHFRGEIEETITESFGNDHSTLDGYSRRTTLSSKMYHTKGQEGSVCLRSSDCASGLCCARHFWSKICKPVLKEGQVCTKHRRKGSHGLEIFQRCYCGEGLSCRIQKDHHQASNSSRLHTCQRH
The test system of assay [10] is Inhibin beta A chain (activin A). Nature of the assay: small molecules binding activin A – biochemical, small-molecule microarray, 635 nm fluorescence scan, primary screen (AID 1107).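 Further: mouse activin A protein probed at 4.33 µg/mL on printed slides; score merges bound-protein fluorescence near 667 nm with spot signal-to-noise.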 The note with it: INHBA, higher = more signal.

Chain of Follistatin-related protein 3 (Homo sapiens) (O95633 whole entry, looked up): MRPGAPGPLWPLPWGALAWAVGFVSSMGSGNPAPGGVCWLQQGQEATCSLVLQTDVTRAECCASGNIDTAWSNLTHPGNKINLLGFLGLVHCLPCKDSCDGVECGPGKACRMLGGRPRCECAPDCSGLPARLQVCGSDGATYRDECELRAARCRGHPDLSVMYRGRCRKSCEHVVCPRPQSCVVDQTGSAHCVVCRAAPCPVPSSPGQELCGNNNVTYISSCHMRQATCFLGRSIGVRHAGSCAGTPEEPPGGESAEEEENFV

As to `O=C1C[C@@](C(=O)NCc2ccccc2)(c2ccc([N+](=O)[O-])cc2)[C@@H](c2ccc(CO)cc2I)N1C1CCCCC1`, the composite z-score amounted to 0.838 in assay [1]; 1.78 in assay [2]; 0.652 in [3]; 0.7 in assay [5]; 1.16 in assay [6]; 0.768 in [7]. Moreover, the results for the composite z-score in [8], in assay [9] and in assay [10] were 1.33, 0.876 and 0.654, respectively. The z-score in [4] is -0.551 (inactive).
As to `NC(=O)NCC#Cc1ccc2c(c1)[C@]1(C(=O)N2)[C@H](c2ccc(O)cc2)N2[C@H](c3ccccc3)[C@H](c3ccccc3)OC(=O)[C@H]2[C@@H]1C(=O)NC[C@H](O)c1ccccc1`, the composite z-score in [1] is -0.227; in assay [2] it was 0.004; in assay [3], 0.725; in [5], -1.39; in assay [6], -0.964; in [7], -1.2. Also, the composite z-score in assay [8] is -2.26; in [9], -1.53; in assay [10], -1.82. Besides, the z-score in [4] was -0.647 (inactive).
With `C=C(/C(=C/C[C@@H](OC(=O)c1ccncc1)c1ccccc1OCCO)c1cnc2ccccc2c1)C(C)C`, the composite z-score was 0.25 in assay [1]; 0.0171 in assay [2]; -0.21 in assay [3]; 1.55 in assay [5]; 1.29 in assay [6]; 1.23 in [7]. Moreover, the results for the composite z-score in assay [8], in [9] and in [10] were 1.61, 0.413 and 1.77, respectively. For the same compound, the z-score in [4] is -2.43 (inactive).
On to `COC(=O)C(CC#Cc1ccc2c(c1)[C@]1(C(=O)N2)[C@H](C(=O)N2CCc3cc(OC)c(OC)cc3C2)[C@H]2C(=O)O[C@H](c3ccccc3)[C@H](c3ccccc3)N2[C@@H]1c1ccc(O)cc1)C(=O)OC`, for which the composite z-score was determined as 1.06 in [1]; 0.432 in assay [2]; 0.417 in [3]; 1.4 in assay [5]; 1.35 in assay [6]; 0.919 in [7]. The composite z-score was 1.43 in assay [8], 1.71 in [9] and -0.227 in [10]. Besides, the z-score in [4] was 0.362 (inactive).
Regarding `COCCOC(=O)N1C(=O)[C@@]2(c3cc(C#CCCO)ccc31)[C@H](c1ccc(OCCO)cc1)N1[C@H](c3ccccc3)[C@H](c3ccccc3)OC(=O)[C@H]1[C@@H]2C(=O)N1CCc2cc(OC)c(OC)cc2C1`, the composite z-score in assay [1] is 1.29; in assay [2], -0.0877; in [3], 0.232; in assay [5] it was 1.16; in assay [6], 1.31; in assay [7] it was 0.58. For the same compound, the composite z-score in [8] was determined as 0.882; in assay [9], 0.582; in assay [10] it was 0.413. The z-score in assay [4] was 0.309 (inactive).
On to `O=C(Nc1cc(Br)ccc1C(=O)NCc1cccc(O)c1)c1ccccc1`, for which the composite z-score was 0.487 in [1]; 0.429 in assay [2]; -0.339 in [3]; 0.394 in assay [5]; 0.476 in [6]; 0.379 in [7]. Further, the composite z-score in [8] was 0.148; in [9], 0.257; in [10] it was -0.0621. For the same compound, the z-score in assay [4] is -0.419 (inactive).
Take `COCCCNC(=O)[C@]1(CCS(=O)(=O)c2ccccc2)N=C(c2ccc(OCCCO)cc2)O[C@@H]1c1ccccc1`: the composite z-score in [1] worked out at 1.86; in assay [2], 0.126; in [3], 0.937; in assay [5] it was 1.01; in assay [6], 1.01; in [7], 0.304. In addition, the composite z-score in [8] was 0.485; in assay [9] it was 0.0266; in assay [10], 0.455. Besides, in assay [4], the z-score is -0.594 (inactive).
For `Cc1ccc(S[C@]2(C(=O)NCc3ccccc3)CC(=O)N(C3Cc4ccccc4C3)[C@@H]2c2ccc(CO)cc2I)cc1`, the composite z-score in assay [1] is 0.976; in assay [2], 0.699; in assay [3] it was 0.995; in [5] it was -0.699; in assay [6], -0.488; in [7], -0.807. Besides, the composite z-score in assay [8] is -0.645; in assay [9] it was -1.13; in [10], 0.889. Also, in assay [4], the z-score is -1.83 (inactive).
Turning to `C=CCC(OC(C)=O)[C@@H]1[C@@H](N(Cc2ccc(-c3cccc(C(F)(F)F)c3)o2)C(=O)c2cccc3ccccc23)c2cc(OCCCO)ccc2N1C(=O)c1ccc(-c2ccccc2)cc1` (stereo not given in full), the composite z-score in assay [1] was 0.295; in assay [2], 0.0007; in [3], -0.0042; in assay [5], 0.192; in [6] it was -0.579; in [7], 0.181. Also, the composite z-score in assay [8] is 0.248; in [9], 0.518; in assay [10], 1.09. In assay [4], the z-score was -0.791 (inactive).
Turning to `[N-]=[N+]=NCc1ccccc1[C@H]1OC(c2ccc(OCCCO)cc2)=N[C@@]1(Cc1ccccc1)C(N)=O`, the composite z-score in assay [1] was 1.51; in assay [2], 1.19; in [3], 0.947; in assay [5], 0.923; in assay [6], 0.644; in [7] it was -0.43. Moreover, the composite z-score is 0.546 in [8], -0.952 in [9] and 0.669 in assay [10]. For the same compound, the z-score in assay [4] is -0.312 (inactive).
With `O=C1O[C@@H](c2ccccc2)[C@@H](c2ccccc2)N2[C@@H](c3ccc(O)cc3)[C@]3(C(=O)Nc4ccc(C#CC5(O)CCCCCC5)cc43)[C@@H](C(=O)N3CCN(c4ncccn4)CC3)[C@H]12`, the composite z-score in assay [1] is 0.479; in assay [2] it was -0.125; in assay [3], -0.127; in assay [5], 0.74; in assay [6] it was 0.709; in [7], -0.0042. For the same compound, the composite z-score was 0.639 in [8], 0.226 in [9] and -0.293 in assay [10]. Further, in [4], the z-score was -0.453 (inactive).
Turning to `CN1C(=O)C2C=CC(C(O)COCc3ccccc3)N(Nc3ccccc3)C2C1=O` (stereo not given), the composite z-score in assay [1] was 0.867; in [2], -0.109; in assay [3], 0.285; in [5] it was 0.558; in [6], 0.453; in assay [7] it was 0.132. The composite z-score in assay [8] amounted to 1.06; in assay [9] it was 0.0378; in assay [10], 1.18. The z-score in [4] was 1.43 (inactive).
Consider `COCCCNC(=O)[C@]1(Cc2ccccc2CN=[N+]=[N-])N=C(c2ccc(OCCCO)cc2)O[C@@H]1c1ccccc1CN=[N+]=[N-]`, for which the composite z-score is 1.59 in assay [1]; 1.35 in [2]; 1.25 in [3]; 0.944 in assay [5]; 1.19 in [6]; 0.119 in [7]. Also, the composite z-score in [8] was 0.07; in assay [9], -0.214; in assay [10], 0.413. Also, in assay [4], the z-score is 0.438 (inactive).
For `C=CC[C@]1(C(=O)NCC(O)CO)N=C(c2ccc(OCCCO)cc2)O[C@H]1c1ccccc1N=[N+]=[N-]` (stereo not given in full), the composite z-score was 0.939 in assay [1]; 0.731 in assay [2]; 1.28 in assay [3]; 0.258 in assay [5]; -0.216 in assay [6]; -0.0496 in assay [7]. In addition, the composite z-score in assay [8] is -0.291; in assay [9], -0.379; in assay [10] it was 1.42. For the same compound, in [4], the z-score was -0.789 (inactive).
Consider `O=C1NC(=O)C2C1C=CC(C(O)c1ccc3c(c1)OCO3)N2Nc1ccc(Cl)cc1Cl` (stereo not given), for which the composite z-score in [1] is 0.981; in assay [2], 0.849; in assay [3], 1.06; in [5], 0.553; in assay [6], -0.334; in [7] it was 0.205. In addition, the results for the composite z-score in assay [8], in assay [9] and in assay [10] were 0.304, -0.278 and 1.19, respectively. In addition, the z-score in assay [4] was 0.889 (inactive).
